# Reference: PubChem BioAssay AID1347076 (National Center for Advancing Translational Sciences (NCATS), 2019)
# Out of some 400,000 compounds screened, about 13,000 (3.2%) were called active. Where a call stands in place of a potency, no number is given. Roughly 18% stayed inconclusive and do not appear here. This is one part of a sample in which actives are shown more often than they occur. Calls come from the whole dose curve; as a rule, active = well fitted cell-killing curve with a large enough effect; inconclusive = small, poorly fitted or top-dose-only effect, or effect the other way; inactive = flat fitted curve, though single readings scatter.
# Experiment: qHTS assay for MDR1-selective chemotherapeutics: Primary screen using the drug-selected MDR subline cells KB-V1; note: nearly all actives have a fitted effect of over 60% in size
# Conditions: KB-V1 MDR cells viability, CellTiter-Glo, 72 h; series mostly up to 46.1 µM
# Source text: A prime difficulty in effectively treating cancer is the development of cellular resistance to multiple structurally unrelated anticancer drugs, a phenomenon known as multidrug resistance (MDR). […] Numerous strategies to overcome P-gp-mediated MDR have been explored, including the design of drugs that evade recognition and efflux, and development of inhibitors to block efflux and restore drug accumulation. […] An alternative approach is to exploit resistance by identifying drugs that target MDR cells over the non-resistant parental cells from which they were selected. […] The development of MDR1-selective agents represents a new strategy for resolving multidrug resistance, as it remains a long-standing clinical challenge for cancer chemotherapy.
# Our goal is to identify compounds that selectively kill P-gp-expressing MDR cells. We will identify MDR1-selective compounds by comparing toxicity of compounds in the screening library against parental, drug-naive (KB-3-1) adenocarcinoma cells as well as their drug-selected MDR sub-line (KB-V1). The differential toxicity of compounds against these two cell lines will be used to identify MDR1-selective compounds, whose cytotoxicity is potentiated, rather than diminished, by P-gp expression. This assay will be utilized to conduct a quantitative high-throughput screen (qHTS) in collaboration with the NIH Chemical Genomics Center to identify selective agents, and probe hits arising from the screen will be validated using secondary assays and characterized through a well-established follow-up research program. This screen was run against the entire NCGC library collection of about 400,000 compounds.
# NIH Molecular Libraries Probe Production Network [MLPCN]
# NIH Chemical Genomics Center [NCGC]
# PI: Michael Gottesman, National Cancer Institute, NIH
# Briefly, 5 microL of media containing either KB-V1 cells (columns 1-2, 4-48) are dispensed into Greiner white, treated solid-bottom 1536-well assay plates (media-only control is added to column 3). Compounds are then transferred via Kalypsys pin tool equipped with 1536-pin array (10 nL slotted pins, V&P Scientific, San Diego, CA). Following addition of compound, the plates are incubated at 37 degrees C for 72 hours. CellTiter-Glo (2.5 µL/well) is then added, and the plates are read in a ViewLux reader (Perkin-Elmer, clear luminescence filter, 1 second exposure, 1x binning) following a 10 minute incubation. All cells are dispensed in DMEM phenol-red free media containing 10% FBS.
# Library plates were screened starting from the lowest and proceeding to the highest concentration. Vehicle-only plates, with DMSO being pin-transferred to columns 5-48, will be inserted uniformly at the beginning and the end of each library in order to monitor and record any shifts in the background, which can be affected by reagent dispensers or loss in enzyme activity over time. Screening data will be corrected, normalized, and concentration-effect relationships will be derived by using publicly-available NCGC, NCATS curve fitting algorithms (http://ncgc.nih.gov/pub/openhts).
# Potency is the fitted concentration of half-maximal effect.
row,SMILES,Potency
1,O=C(NC1C2CC3CC(C2)CC1C3)c1ccc(N2CCNCC2)c([N+](=O)[O-])c1 (stereo not given),inactive
2,CCc1nnc(NC(=O)CSc2nnc(Cc3ccccc3)n2-c2ccc(OC)cc2)s1,inactive
3,Cc1ccc(S(=O)(=O)N(C)C)cc1NC(=O)COC(=O)/C=C/c1cccs1,inactive
4,C[C@H]1Cn2cnc(C(=O)N[C@@H](Cc3c[nH]c4ccccc34)C(=O)OC(C)(C)C)c2C(=O)N1,inactive
5,CCCCN1CC(C)(C)[C@H](CC(=O)Nc2ccc(Br)cc2)C1=O,inactive
6,Cc1cc(=O)oc2cc(OCC(=O)Nc3nnc(C4CC4)s3)ccc12,inactive
7,Cn1c(=O)c2c(nc(NCCc3ccccc3)n2Cc2ccccc2)n(C)c1=O,6.51 µM (active)
8,Cc1cc(-c2csc(N)n2)c(C)n1Cc1ccccc1,inactive
9,COC(=O)c1ccc(NCc2cc(O)ccc2O)cc1,inactive
10,Brc1ccccc1/C=N/Nc1nc2ccccc2o1,inactive
11,N#Cc1ccc(Oc2ccc(C(F)(F)F)cc2NC(=O)c2ccc(F)cc2)cc1,inactive
12,Brc1ccc2nc(-c3ccccc3)c(Cc3ccccc3)n2c1,inactive
13,Cc1nonc1NC(=O)c1oc2ccccc2c1C,inactive
14,COc1ccc(CCNC(=O)c2cn(C)c3ccc(S(=O)(=O)N(C)C4CCCCC4)cc3c2=O)cc1OC,inactive
15,O=C(O)c1ccccc1-c1cccc2nncn12,inactive
16,COc1ccc(S(=O)(=O)NCCCCOc2ccc(Cl)cc2)cc1,inactive
17,CC1(C)SC2c3ccccc3C(=O)N2[C@@H]1C(=O)NCc1ccco1 (stereo not given in full),inactive
18,O=C(COC(=O)c1ccc(S(=O)(=O)N2CCCCCC2)cc1)Nc1ccccc1C(F)(F)F,inactive
19,COc1ccc(NC(=O)CCCN2C(=O)CCn3nc(-c4cn(C)c5ccccc45)cc32)cc1OC,inactive
20,Nc1cc(C(=O)N2CCN(c3ccccc3Cl)CC2)ccc1N1CC2CC(C1)c1cccc(=O)n1C2 (stereo not given),inactive
21,Cc1cccc(COc2ccccc2/C=N/Nc2ccc([N+](=O)[O-])cc2)c1,16.4 µM (active)
22,Cc1cccc(CC(=O)Nc2cccc(-c3cn4cccnc4n3)c2)c1,inactive
23,N#Cc1ccc(-c2ccc3nccn3c2)cc1,inactive
24,CCOC(=O)C1(CCOc2ccccc2)CCN(Cc2cc(OC)c(O)cc2Cl)CC1,inactive

row,SMILES,Potency
1,O=C(NCc1ccc2c(c1)OCO2)c1sccc1Br,inactive
2,O=C(NCCN1CCOCC1)C1CCN(S(=O)(=O)c2ccccc2)CC1,inactive
3,CCCC12CN3CC(CCC)(CN(C1)C3c1c[nH]c3ccc(OC)cc13)C2=O (stereo not given),inactive
4,CCc1ccc(NC(=O)c2nn(-c3ccc(C)cc3)c(=O)n(C)c2=O)cc1,inactive
5,COc1ccc(Cn2c(C)c(C)c(C#N)c2NC(=O)Nc2ccc(F)cc2)cc1,inactive
6,C[C@H]1CCC(=O)N([C@H](CSc2ccccc2)Cc2ccccc2)CC1,inactive
7,CS(=O)(=O)c1ccc2nc(NC(=O)c3ccc(Cl)nc3)sc2c1,inactive
8,Cc1ccc(OCC(=O)Nc2ccccc2C(=O)NC2CC2)cc1C,inactive
9,COc1ccc2c(c1)O/C(=C\c1ccccc1O)C2=O,inactive
10,COc1cc(S(=O)(=O)N(Cc2cccs2)C2CC2)ccc1-n1cnnn1,4.61 µM (active)
11,CCOC(=O)c1ccccc1NC(=O)c1nn(-c2ccc(OC)c(Cl)c2)c(=O)c2c1c1ccccc1n2C,inactive
12,C=CCOC(=O)C1=C(C)NC(C)=C(C(=O)OCC=C)C1c1cccs1,16.4 µM (active)
13,CCC(=O)Nc1c(S(=O)(=O)c2ccccc2)c2nc3ccccc3nc2n1Cc1ccccc1,4.11 µM (active)
14,CCCCCNC(=O)C1C(=O)Nc2ccccc2C(=O)N1C(C)(C)C (stereo not given),inactive
15,CCC(=O)N1CCCC1(C)C(=O)Nc1ccc2c(c1)CCN2C(C)=O (stereo not given),inactive
16,Cc1ccc(N2CCN(C(=S)Nc3cc(C)ccn3)CC2)cc1,inactive
17,O=C(c1ccc2c(c1)OCCO2)C1CCN(S(=O)(=O)c2cccc(F)c2)CC1,20.6 µM (active)
18,CC1(C(=O)NS(=O)(=O)c2cccc(OC(F)F)c2)CCN1C(=O)COc1ccc(Cl)cc1 (stereo not given),inactive
19,O=C(Nc1ccccn1)C1CCN(S(=O)(=O)c2ccc3c(c2)OCCO3)CC1,inactive
20,CN(C)c1nc(N)nc(CSc2nnnn2-c2cccc3ccccc23)n1,6.51 µM (active)
21,O=C(NNC(=O)C1CCN(c2ncccn2)CC1)c1ccccc1,inactive
22,Cc1ccccc1S(=O)(=O)N1[C@@H](c2cccc(Cl)c2)C(C(=O)OC(C)(C)C)=CC[C@H]1c1ccc(Cl)cc1,inactive
23,CC1CCN(C(=O)c2ccc(CSc3ccc(Cl)cc3)cc2)CC1,18.4 µM (active)
24,CC1CCC2(CC1)NC(=O)N(CC(=O)NCc1ccco1)C2=O (stereo not given),inactive

row,SMILES,Potency
1,CN(C)CCCN(C(=O)c1ccc(S(=O)(=O)N2CCCCCC2)cc1)c1nc2ccc(Br)cc2s1,23.1 µM (active)
2,O=C(c1cc2c(s1)CCC2)N1CCN(c2ccccc2)CC1,20.6 µM (active)
3,COc1cc(C(C)=O)ccc1OC(C)C(=O)Nc1ccc(S(=O)(=O)N2CCCC2)cc1 (stereo not given),inactive
4,COC(=O)c1ccccc1NC(=O)c1cnn(-c2ccc(F)cc2)c1-n1cccc1,inactive
5,CCOC(=O)N1CCc2c(sc3c2C(=O)NC(c2ccccc2F)N3)C1 (stereo not given),inactive
6,CC(=O)C[C@@H]1OC[C@H](CO)N1S(=O)(=O)c1ccc(C)cc1,inactive
7,COc1ccc(C(=O)NC2CC(C)(C)NC(C)(C)C2)cc1OC,inactive
8,O=C(Nc1ccccc1Br)c1cc(CN2CCCC2)on1,inactive
9,COCCCN1C(=O)C(CC(=O)NCc2cccs2)CC(C(=O)N2CCOCC2)=C1C (stereo not given),inactive
10,Cc1ccc(-c2noc(CSc3nnc(-c4ccccc4)n3C)n2)cc1,inactive
11,CCc1nn(CCCC(=O)NCc2ccccc2OC)c(=O)c2cc3occc3n12,inactive
12,CCn1ncc(C2=NOC(C(=O)Nc3ccccc3C(=O)OC)C2)c1C (stereo not given),18.4 µM (active)
13,COc1ccc(-c2cc(NC=O)c3ncc(-c4ccccc4)n3c2)cc1OC,18.4 µM (active)
14,Cc1cc(Br)cn2c(Cc3cccc(F)c3)c(-c3cccc(Br)c3)nc12,inactive
15,COC(=O)c1cc(C(=O)OC)cc(N2C(=O)CC(N3CCN(c4ccccc4)CC3)C2=O)c1 (stereo not given),inactive
16,CCN1CCN(c2ccc(/C=C/c3ccnc4ccccc34)cc2)CC1,inactive
17,O=C(Nc1cccc2c1CCCC2)C1CCN(C(=O)NC2CCCCC2)CC1,13 µM (active)
18,O=C(Nc1nnc(S(=O)(=O)N2CCCc3ccccc32)s1)c1cccc(F)c1,inactive
19,c1ccc(Cc2c(-c3ccco3)nc3c4ccccc4ccn23)cc1,inactive
20,Cc1ccc(C(=O)NC(C)C(c2cccs2)N2CCOCC2)cc1C (stereo not given),inactive
21,CC1(C)OC(=O)C2=C(C[C@@H](C3CCCCC3)O[C@@H]2c2ccc(Cl)cc2)O1,inactive
22,CCCc1c(-c2ccccc2F)ncn1Cc1ccccc1OC,20.6 µM (active)
23,COc1ccc(-n2nnc(-c3nsc(NC(=O)c4ccc(C)c(C)c4)n3)c2C)cc1Cl,inactive
24,CCS(=O)(=O)N1Cc2ccccc2CC1C(=O)Nc1nc2ccc(F)cc2s1 (stereo not given),14.6 µM (active)

row,SMILES,Potency
1,Cc1cc2nc(-c3ccco3)c(Cc3cccc(F)c3)n2c(C)c1Br,inactive
2,Cn1cccc1/C=N/NC(=O)c1ccc(OC(F)(F)C(F)F)cc1,inactive
3,O=C(NCc1ccccc1)C1CCCN(S(=O)(=O)c2cccs2)C1 (stereo not given),inactive
4,CCOC(=O)c1c(NC(=S)SC)sc(C(=O)N2CCc3ccccc3C2)c1C,inactive
5,COC(=O)c1ccc2c(=O)n(CCN3CCOCC3)c(SCC(=O)Nc3cccc(OC)c3)nc2c1,inactive
6,CC(C)(C)OC(=O)N1CCN(C(=O)c2[nH]c(C(F)(F)F)nc2-c2ccccc2)CC1,inactive
7,Cn1c(=O)[nH]c(=O)c2c1nc(CN(Cc1ccccc1)Cc1ccccc1)n2CCN1CCOCC1,6.51 µM (active)
8,O=C(c1c(F)cccc1F)N1CCN(S(=O)(=O)c2ccc3c(c2)OCCO3)CC1,inactive
9,CCOC(=O)CSc1nnc(CNc2ccc(F)cc2)o1,inactive
10,COC(C(=O)NCc1ccccc1C)c1ccccc1 (stereo not given),inactive
11,CCCCn1nnnc1C1(C)CCC(=O)N1Cc1ccc(OC)c(OC)c1 (stereo not given),inactive
12,O=C1c2ccccc2C(=O)c2c1cccc2N1CCN(Cc2ccccc2)CC1,18.4 µM (active)
13,O=[N+]([O-])c1c(NCCO)cc(Sc2nc3ccccc3s2)c2nonc12,inactive
14,CNC(=O)c1ccc(CN(C)C(=O)c2cc(C3CC3)nc3c2cnn3C(C)C)cc1,inactive
15,O=S(=O)(c1cccs1)N1CCc2ccccc2C1,inactive
16,COc1ccc(-c2noc(CSc3nc4ccc(C)cc4[nH]3)n2)cc1,inactive
17,CCc1ccc(C2CC(=O)c3c([nH]c(C(=O)OCc4ccc(C)cc4)c3C)C2)cc1 (stereo not given),inactive
18,CCc1nc2ccc(C(=O)N3CCN(S(=O)(=O)CC)CC3)cn2c1N(C=O)CCC(C)C,inactive
19,CCC1(C(=O)c2ccccc2)C(c2cccc([N+](=O)[O-])c2)C1(C(=O)OC)C(=O)OC (stereo not given),23.1 µM (active)
20,CCCSc1nc2sc3c(c2c(=O)n1-c1cccc(Br)c1)CC(C)(C)OC3,inactive
21,Cc1ccc2nc(CN3CCN(S(=O)(=O)c4ccc(C)c(C)c4)CC3)oc2c1,inactive
22,CCc1nc2ccc(C(=O)N3CCC(O)(Cc4ccccc4)CC3)cn2c1N(C)C(=O)Cc1ccccc1,inactive
23,CCOc1ccc(-c2cc3nc(C4CCN(C(=O)OC(C)(C)C)CC4)c(C(=O)Nc4cccc(CC)c4)cn3n2)cc1,inactive
